Compounds without any hit were thinned out: in the full panel of roughly 83,000, 20% have a hit.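 96-well plates, one dose, 48 hours. Percent growth reported; active if below 10.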 Activity calls are given as the source filed them.

In the experiment the test system is MDA-MB-468 breast. The experiment in a line: NCI-60 one-dose screen, 48 h (100 = growth as untreated, 0 = no growth, -100 = all killed). The settings on record: 10 µM unless noted.
For `Clc1ccc(CSc2nnc(-c3ccc(Cl)cc3)n2-c2ccccc2)cc1`, the growth is 64.8% (inactive).

On to `O=C(N=c1n(-c2ccccc2)nc2n1CCN2C1=NCCN1)c1ccc(Cl)cc1`, for which the growth is 50.3% (inactive).

Take `COc1ccc(S(=O)(=O)n2c3ccccc3n3ncc(-c4nnc(C)o4)c23)cc1`: the growth is -19.5% (active).

With `CN1C(=O)N(C)C2C1NN=c1s/c(=C\c3c[nH]c4ccccc34)c(=O)n12` (stereo not given), the growth was 39.5% (inactive).

For the compound `CCOC(=O)C1=C(C)NC(=O)NC1c1c(Cl)n(CCCl)c2ccccc12` (stereo not given), the growth was 97.2% (inactive).

On to `Cn1ncc2c(Nc3ccc(Br)cc3)nc(Nc3ccc(Br)cc3)nc21`, for which the growth is 51.4% (inactive).

For the compound `Cc1ccc(OCCCCCCNCCO)c(C)c1`, the growth was -15.9% (active).

In the case of `CCCCCCCC[Si](OCC)(OCC)OCC`, the growth was 97.5% (inactive).

As to `COc1cccc(Cc2nn3cc(-c4ccccc4)nc3s2)c1`, the growth is 92.1% (inactive).

For `CCCCCCCCn1cc(C2=C(c3coc4ccc(OC)cc34)C(=O)NC2=O)c2ccccc21`, the growth is 103% (inactive).

On to `CC(=O)c1ccc(C)cc1`, for which the growth is 98.4% (inactive).

As for `O=C1NCCc2c1noc2-c1ccccc1`, the growth was 99.2% (inactive).

For the compound `COc1ccc(Cl)cc1NC(=O)c1cc2c(n1C)-c1nc(NC(=O)C(C)(C)C)sc1CC2`, the growth is 96.7% (inactive).

Regarding `COc1ccc(/C=C(\C#N)n2nc3cccc(F)c3n2)cc1`, the growth was 100% (inactive).

`Cc1cc2[nH]c(=O)c3c4ncccc4cn3c2cc1C`: the growth is 23.2% (inactive).

With `O=C(N/N=C/c1ccccc1O)c1ccccc1`, the growth was 12.1% (inactive).

For the compound `CN1CCN(CC(=O)N2c3cccc4cccc(c34)N(C(=O)CN3CCN(C)CC3)C2c2cn(-c3ccccc3)nc2-c2cccc([N+](=O)[O-])c2)CC1`, the growth was -68.9% (active).

As for `CN1CCN(c2nc(C3=C(c4c[nH]c5ccccc45)C(=O)NC3=O)c3ccccc3n2)CC1`, the growth was 131% (inactive).

Consider `CC1SC(c2cccc(Oc3ccccc3)c2)N(CCc2cccs2)C1=O` (stereo not given), for which the growth was -45.5% (active).

`NN=C(c1ccc(Cl)cc1)c1ccc(Cl)cc1`: the growth was 111% (inactive).

Regarding `CN1CCN(Cc2ccc(NC(=O)c3cncc(C#Cc4ccc(N)nc4)c3)cc2C(F)(F)F)CC1`, the growth is -8.99% (active).

As to `COc1cccc(CC(C)=C(c2ccc(OCCN3CCCCC3)cc2)c2ccc(OCCN3CCCCC3)cc2)c1`, the growth was -82.8% (active).

Turning to `COc1cc(/C=C2\C(=O)N(c3c(Cl)cccc3Cl)c3ccccc32)cc(OC)c1O`, the growth was 57.4% (inactive).

Regarding `O=C(O)CCCn1c(SCc2c(Cl)cccc2Cl)nc2ccsc2c1=O`, the growth is -4.76% (active).

As for `C/C(=N\Nc1cc(C)c2ccccc2n1)c1ccccn1`, the growth is -63.2% (active).

For the compound `COC(C(=O)[C@@H](O)[C@@H](C)O)[C@@H]1Cc2cc3cc(O[C@H]4C[C@@H](O[C@H]5C[C@@H](O)[C@H](O)C(C)O5)[C@H](O)C(C)O4)c(C)c(O)c3c(O)c2C(=O)[C@H]1O[C@H]1C[C@@H](O[C@H]2C[C@@H](O[C@H]3C[C@@H](O)[C@H](OC)C(C)O3)[C@@H](O)C(C)O2)[C@H](O)C(C)O1` (stereo not given in full), the growth is -60% (active).

Regarding `CC(=O)COc1ccc(Cl)cc1Cl`, the growth was 92.4% (inactive).

As for `COc1cc(C(=O)/C=C/c2cccc(Nc3ccnc4cc(Cl)ccc34)c2)cc(OC)c1OC`, the growth is -49.5% (active).

`COc1ccccc1Cn1cc2c(c1)-c1oncc1CC2`: the growth was 6.66% (active).

Regarding `CCOC(=O)c1sc(Nc2ccc(Cl)cc2)nc1C`, the growth is -13.9% (active).

In the case of `Cc1ccc2c(C(C[N+](=O)[O-])c3ccccc3)c(-c3ccccc3)[nH]c2c1` (stereo not given), the growth is -9.08% [9.5 µM] (active).

For `Oc1ccc(CN(Cc2ccc(C(F)(F)F)cc2)Cc2ccc(O)c3ncccc23)c2cccnc12`, the growth was 4.04% (active).

For the compound `Cc1cc(NC(=O)c2ccc(C)c(Nc3nccc(-c4cccnc4)n3)c2)cc(-n2cnc(C)c2)c1`, the growth was -18.1% (active).

`NC(=S)N/N=C/c1ccc(OC(=O)COc2ccc(Cl)cc2)cn1`: the growth was 24.6% (inactive).

In the case of `COc1ccc2sc(NC(=O)CCCCCCNC(=O)C(O)(O)C(F)(F)F)nc2c1`, the growth was -11.7% (active).

Take `Cc1cc(Nc2cccc(F)c2)nc(NCc2ccccc2)n1`: the growth is 16.2% (inactive).

For `CNC(=O)NN`, the growth is 107% (inactive).

Regarding `CC(C)(C)OC(=O)c1ccc(NCc2cc(O)ccc2O)cc1`, the growth was -17.6% (active).

Consider `CCC1=C[C@@H]2CN(C1)Cc1c([nH]c3ccccc13)[C@@](C(=O)OC)(c1cc3c(cc1OC)N(C=O)[C@H]1[C@@](O)(C(=O)OC)[C@H](OC(C)=O)[C@]4(CC)[C@@H]5C[C@@H]5CN5CC[C@]31[C@@H]54)C2`, for which the growth is 25.2% (inactive).

With `COc1ccc(/C=C/c2nc(Nc3ccc(S(=O)(=O)NC(C)=O)cc3)c3ccccc3n2)cc1`, the growth was 53.2% (inactive).

The values above are taken from PubChem BioAssay (NCI).
